Experimental data reported in PubChem BioAssay.
Where “and” joins values, the source holds several entries; their conditions need not be identical. Identical values can stand only once. Values without a mark were called inactive. For some assays here: Results with a measured potency or affinity are listed apart. Calls of active or inactive are those of the source. Unless noted, how the calls were made is not given here.

Assays:
[1] = antimalarial activity against Dd2 strain (AID 2302;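 active means growth inhibition above 50% at the single 2 µM test dose, taken to imply half-maximal potency below 2 µM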;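 further: 0% = DMSO untreated growth and 100% = chloroquine plus artemisinin killed control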); details: P. falciparum Dd2 in RBCs, LDH growth readout, 72 h; at 2 µM; active compounds read high
[2] = HepG2 cytotoxicity, primary screen, cytotoxicity control for P. falciparum antimalarial project, cell-based, ATP luminescence (AID 2303;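 active means inhibition above 50%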;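 further: 0% = DMSO wells and 100% = digitonin-killed cells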); details: HepG2 viability, 24-48 h, at 10 µM, active compounds read high
[3] = target: L-lactate dehydrogenase (Plasmodium falciparum (isolate CDC / Honduras)) (UniProt Q27743); assay: PfLDH activity inhibition – cell lysate, 3D7 strain, counter-screen for P. falciparum growth inhibition project (AID 2304);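 further: 0% = vehicle and 100% = reference inhibitor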; details: P. falciparum 3D7 crude extract, LDH APAD/NBT absorbance; at 2 µM; active compounds read high
[4] = inhibition of 3D7 malaria parasite growth – strain 3D7 (AID 2306);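 further: 0% = DMSO wells and 100% = chloroquine plus artemisinin control wells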; details: P. falciparum 3D7 erythrocytic growth, LDH absorbance, 72 h; at 2 µM; active compounds read high
[5] = target: Calcium-dependent protein kinase 1 (Plasmodium falciparum (isolate 3D7)) (UniProt P62344); assay: PfCDPK1 kinase inhibitors, biochemical, TCAMS library (AID 1159585; cut-off not given, nearly all actives have IC50 up to about 0.98 µM;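 further: inhibitors leave more ATP so luminescence rises with inhibition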); details: recombinant PfCDPK1, Kinase-Glo ATP depletion luminescence
[6] = target: Plasmodium falciparum protein kinase 6 (PK6, PF3D7_1337100) (UniProt Q8IDW1); assay: PfPK6 kinase inhibitors, biochemical, TCAMS library (AID 1159586); details: recombinant PfPK6, Kinase-Glo ATP depletion luminescence
[7] = target: Protein kinase 7 (PK7), Plasmodium falciparum 3D7 (PF3D7_0213400) (UniProt Q7YTF7); assay: inhibition of Plasmodium PK7 catalytic activity – biochemical, TCAMS antimalarial set, Kinase-Glo luminescence (AID 1159587); details: recombinant PfPK7, Kinase-Glo ATP depletion luminescence
[8] = target: Calcium-dependent protein kinase 4 (Plasmodium falciparum (isolate 3D7)) (UniProt Q8IBS5); assay: PfCDPK4 kinase inhibitors, biochemical, TCAMS library (AID 1159588; cut-off not given, nearly all actives have IC50 up to about 0.91 µM); details: recombinant PfCDPK4, Kinase-Glo ATP depletion luminescence
Chain of Calcium-dependent protein kinase 4 (Plasmodium falciparum (isolate 3D7)) (Q8IBS5 whole entry, looked up): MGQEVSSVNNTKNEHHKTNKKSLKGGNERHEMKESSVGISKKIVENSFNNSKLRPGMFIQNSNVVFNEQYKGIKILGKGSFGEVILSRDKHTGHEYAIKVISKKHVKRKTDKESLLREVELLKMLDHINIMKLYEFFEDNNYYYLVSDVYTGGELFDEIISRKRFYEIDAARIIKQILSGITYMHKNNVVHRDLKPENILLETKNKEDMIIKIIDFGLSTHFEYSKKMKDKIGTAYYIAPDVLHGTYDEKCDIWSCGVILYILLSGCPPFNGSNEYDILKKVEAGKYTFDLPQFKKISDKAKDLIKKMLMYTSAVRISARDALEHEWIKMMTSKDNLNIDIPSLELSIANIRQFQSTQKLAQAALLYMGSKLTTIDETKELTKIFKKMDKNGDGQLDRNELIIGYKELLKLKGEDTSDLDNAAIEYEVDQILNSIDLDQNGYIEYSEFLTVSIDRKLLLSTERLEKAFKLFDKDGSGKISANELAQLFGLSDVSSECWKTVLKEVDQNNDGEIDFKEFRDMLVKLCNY

Chain of Protein kinase 7 (PK7), Plasmodium falciparum 3D7 (PF3D7_0213400) (Q7YTF7 1-343): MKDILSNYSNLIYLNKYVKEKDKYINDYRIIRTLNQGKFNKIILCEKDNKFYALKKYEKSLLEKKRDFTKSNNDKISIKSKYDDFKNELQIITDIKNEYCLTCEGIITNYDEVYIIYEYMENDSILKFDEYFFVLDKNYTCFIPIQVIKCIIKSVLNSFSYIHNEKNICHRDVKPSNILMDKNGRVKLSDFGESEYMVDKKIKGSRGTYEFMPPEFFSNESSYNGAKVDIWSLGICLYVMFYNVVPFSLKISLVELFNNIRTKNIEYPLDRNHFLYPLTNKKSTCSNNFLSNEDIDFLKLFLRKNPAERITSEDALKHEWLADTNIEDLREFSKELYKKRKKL
Chain of L-lactate dehydrogenase (Plasmodium falciparum (isolate CDC / Honduras)) (Q27743 whole entry, looked up): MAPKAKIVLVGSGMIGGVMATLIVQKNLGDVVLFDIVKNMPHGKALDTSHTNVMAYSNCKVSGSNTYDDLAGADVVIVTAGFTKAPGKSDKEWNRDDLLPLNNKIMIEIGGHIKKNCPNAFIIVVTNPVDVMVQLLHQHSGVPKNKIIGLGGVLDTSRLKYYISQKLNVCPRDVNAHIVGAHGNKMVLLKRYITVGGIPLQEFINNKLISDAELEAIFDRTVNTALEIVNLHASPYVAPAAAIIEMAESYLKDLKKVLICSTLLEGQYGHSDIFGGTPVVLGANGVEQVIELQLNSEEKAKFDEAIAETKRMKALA
Chain of Plasmodium falciparum protein kinase 6 (PK6, PF3D7_1337100) (Q8IDW1 1-305): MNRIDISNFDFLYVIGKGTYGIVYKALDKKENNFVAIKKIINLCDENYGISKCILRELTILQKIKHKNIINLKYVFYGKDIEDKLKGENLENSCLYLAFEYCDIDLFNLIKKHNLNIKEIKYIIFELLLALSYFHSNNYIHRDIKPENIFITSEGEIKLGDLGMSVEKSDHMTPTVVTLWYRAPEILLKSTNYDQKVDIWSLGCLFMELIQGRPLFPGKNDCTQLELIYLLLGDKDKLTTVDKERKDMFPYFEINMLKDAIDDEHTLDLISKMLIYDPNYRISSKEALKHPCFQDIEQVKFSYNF
Chain of Calcium-dependent protein kinase 1 (Plasmodium falciparum (isolate 3D7)) (P62344 whole entry, looked up): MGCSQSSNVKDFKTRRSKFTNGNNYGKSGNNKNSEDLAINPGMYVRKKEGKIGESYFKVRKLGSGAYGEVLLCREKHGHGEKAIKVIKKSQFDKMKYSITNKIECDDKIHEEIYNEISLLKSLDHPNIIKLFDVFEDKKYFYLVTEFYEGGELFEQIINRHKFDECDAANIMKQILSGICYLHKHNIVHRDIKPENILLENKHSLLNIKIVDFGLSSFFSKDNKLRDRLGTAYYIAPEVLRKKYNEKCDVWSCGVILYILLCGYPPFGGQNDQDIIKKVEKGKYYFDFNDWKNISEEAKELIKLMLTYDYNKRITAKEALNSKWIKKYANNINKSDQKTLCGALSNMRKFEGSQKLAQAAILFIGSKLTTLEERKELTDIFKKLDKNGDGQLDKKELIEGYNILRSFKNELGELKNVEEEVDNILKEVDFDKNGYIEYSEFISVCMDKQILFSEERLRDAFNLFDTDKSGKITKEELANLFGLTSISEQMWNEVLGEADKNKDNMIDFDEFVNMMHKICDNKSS

Compound	growth inhibition [1]	inhibition [2]	inhibition [3]	growth inhibition [4]	outcome [5]	outcome [6]	outcome [7]	outcome [8]
O=C1NCN(c2ccc(O)cc2)C12CCN(CCCC(c1ccc(F)cc1)c1ccc(F)cc1)CC2	34%	20%	2%	94% (active)	inactive	inactive	inactive	inactive
O=C(C=Cc1ccccc1O)N1CCC(CN2CCC(c3c[nH]c4ccccc34)CC2)CC1	43%	27%	-1%	98% (active)	inactive	inactive	inactive	inactive
CCC1(C)CC(CCNCc2ccccc2O)(c2ccc(F)cc2)CCO1 (stereo unspecified)	32%	20%	6%	98% (active)	inactive	inactive	inactive	inactive
CCCCNC(c1ccc(Cl)cc1)C(O)c1ccc(Cl)cc1 (stereo unspecified)	98% (active)	13%	4%	99% (active)	inactive	inactive	inactive	inactive
O=C(/C=C/c1ccc(Cl)c(Cl)c1)N1CCC(CN2CCC(c3c(-c4ccccc4)[nH]c4ccccc34)CC2)CC1	99% (active)	43%	-8%	101% (active)	inactive	inactive	inactive	inactive
N=c1c2c(n(Cc3ccc(Cl)cc3Cl)c3c1CCC3)CCCC2	73% (active)	-5%	3%	94% (active)	inactive	inactive	inactive	inactive
Cc1ccc(C)c(N2CCN(Cc3ccccc3O)CC2)c1	90% (active)	11%	5%	100% (active)	inactive	inactive	inactive	inactive
CC[C@H]1CN2CCc3cc(OC)c(OC)cc3[C@@H]2C[C@@H]1C[C@H]1NCCc2c1cc(OC)c(OC)c2Br	97% (active)	45%	-1%	99% (active)	inactive	inactive	inactive	inactive
COc1cc2c(c(OC)c1OC)C[C@H]1c3c(cc4c(c3-2)OCO4)CCN1C	30%	7%	-1%	84% (active)	inactive	inactive	inactive	inactive
COc1ccc(O)c(CN2CCN(c3cc(C)ccc3C)CC2)c1	86% (active)	7%	2%	90% (active)	inactive	inactive	inactive	inactive
NC(=O)c1ccc2[nH]cc(C3CCN(CC4CCC(NC(=O)/C=C/c5ccc(Cl)c(Cl)c5)CC4)CC3)c2c1 (stereo unspecified)	26% and 32%	11% and -1%	5% and -8%	101% (active) and 100% (active)	inactive	inactive	inactive	inactive
CCCc1ccc2c(c1O)CCC(N(CCC)CCC)C2 (stereo unspecified)	23%	-3%	3%	90% (active)	inactive	inactive	inactive	inactive
Cc1ccc(CC(C)(C)NCC(O)c2cccc(C(F)(F)F)c2)cc1 (stereo unspecified)	92% (active)	19%	2%	97% (active)	inactive	inactive	inactive	inactive
O=C(/C=C/c1ccc(Cl)c(Cl)c1)N1CCC(CN2CC[C@H](c3c[nH]c4ccccc34)[C@@H](O)C2)CC1	14%	37%	-7%	99% (active)	inactive	inactive	inactive	inactive
CCCCCc1cc(O)c2c(c1)OC(C)(C)CC2C1=CCN(Cc2cnc3ccccc3c2)CC1 (stereo unspecified)	98% (active)	27%	0%	98% (active)	inactive	inactive	inactive	inactive
Cn1nc(-c2ccc(S(=O)(=O)NC3CCC(CN4CCC(c5c[nH]c6ccccc56)CC4)CC3)s2)cc1C(F)(F)F (stereo unspecified)	29% and 24%	35% and 38%	-2% and 9%	98% (active) and 96% (active)	inactive	inactive	inactive	inactive
COCCNCc1cccc(-c2ccccc2CN(C(=O)Nc2ccccc2)C2CCN(Cc3ccccc3)CC2)c1	51% (active)	30%	1%	96% (active)	inactive	inactive	inactive	inactive
Cc1cc(C)c(CC(C)NCC(O)c2cccc(C(F)(F)F)c2)c(C)c1 (stereo unspecified)	99% (active)	0%	5%	100% (active)	inactive	inactive	inactive	inactive
CCCCc1ccc2[nH]cc(C3=CCN(C)CC3)c2c1Br	94% (active)	37%	-5%	94% (active)	inactive	inactive	inactive	inactive
c1ccc2c(NCCCCCCNc3c4ccccc4nc4ccccc34)c3ccccc3nc2c1	80% (active)	60% (active)	3%	99% (active)	inactive	inactive	inactive	inactive
O=C(O)c1ccc2nc(-c3ccc(-c4ccccc4)cc3)n(C3CCN(Cc4ccc(-c5ncc[nH]5)cc4)CC3)c2c1	99% (active)	3%	1%	91% (active)	inactive	inactive	inactive	inactive
Cc1ccc(CC(C)NCC(O)c2cccc(Cl)c2)cc1F (stereo unspecified)	88% (active)	1%	-2%	95% (active)	inactive	inactive	inactive	inactive
